Assay results reported in PubChem BioAssay (EPA / NIEHS).
Calls of active or inactive are those of the source. The calls were made as follows: active = hit-call score of the fitted dose curve at least 0.9, where 1 is the maximum; inactive = score below 0.9.

test: BSK_4H_Eotaxin3: BioMAP Diversity Plus: 4H Assay for Eotaxin 3 Biomarker Activity (AID 2283000); settings: primary human endothelial cells (HUVEC); actives raise or lower the signal;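 as to outcome: CCL26 protein level quantified by ELISA in parallel with SRB cytotoxicity check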
Outline: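 Chemicals were added to human umbilical vein endothelium cultures, and Eotaxin-3 was quantified by ELISA at 24 h. Values were derived by bidirectional fitting with DMSO serving as negative control and activity baseline.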

SMILES	outcome	AC50
OC(CCl)CCl	inactive	
CCCCCCCCN(C)C	inactive	
CCCC(CCC)C(=O)O	inactive	
OCCNCCO	inactive	
CC[C@H](C)C(=O)O[C@H]1C[C@H](O)C=C2C=C[C@H](C)[C@H](CC[C@@H](O)C[C@@H](O)CC(=O)O)[C@H]21	inactive	
CC(C)CCCCCCOC(=O)C1CCCCC1C(=O)OCCCCCCC(C)C (stereo not drawn)	inactive	
c1ccc(C(O[C@@H]2CCCN(CCc3ccc4c(c3)OCO4)C2)c2ccccc2)cc1	inactive	
NNC(=O)c1ccncc1	inactive	
O=c1[nH]cnc2c1ncn2[C@H]1CC[C@@H](CO)O1	inactive	
OCc1c[nH]c2ccccc12		6.67 µM (active)
c1ccc2cc3ccccc3cc2c1	inactive	
Cc1nccn1-c1ccc(Sc2cccc(C3(C(N)=O)CCOCC3)c2)cc1	inactive	
CC(C)C(=O)Nc1ccc([N+](=O)[O-])c(C(F)(F)F)c1	inactive	
CCCCCOC(C)=O	inactive	
OC(Cn1cncn1)(Cn1cncn1)c1ccc(F)cc1F	inactive	
COCc1nnc(-c2ccc[n+]([O-])c2)n1-c1c(Cl)c(Cl)cc2[nH]c(=O)c(=O)[nH]c12	inactive	
CCc1cccc(CC)c1N	inactive	
CCn1nc(C)c2c1C(=O)NCC(c1ccc(O)cc1)=N2	inactive	
FC(F)C(F)(F)COCC1CO1 (stereo not drawn)	inactive	
Cc1ncc([C@@H](CCCCCCc2ccc3c(n2)NCCC3)CC(=O)O)cn1	inactive	
CCCc1ccccc1	inactive	
O=C(O)c1cccc(C[C@@H]2COc3ccc(OCc4nc5cc(F)ccc5s4)cc3[C@@H]2O)c1	inactive	
NC(=O)NN=Cc1ccc([N+](=O)[O-])o1	inactive	
CCCCCCCCCCCCCCCCOS(=O)(=O)O	inactive	
O=C1CN(N=Cc2ccc([N+](=O)[O-])o2)C(=O)N1	inactive	
OCCOCCOCCO	inactive	
O=C(O)c1ccc2c(c1)nc(C(=O)NC1CCN(C3CC3)CC1)n2Cc1cc(-c2ccc(Cl)s2)on1	inactive	
CCCCC(CC)C(=O)OCCOCCOCCOC(=O)C(CC)CCCC (stereo not drawn)	inactive	
